# Measured values published in PubChem BioAssay (NCATS).
# Inconclusive results are not listed. Where a call stands in place of a potency, no number is given. The source made the active and inactive calls. Unless noted, calls come from the whole dose curve.
# Test: Primary qHTS for inhibitors of MERS-S pseudo-typed particle cell entry (AID 1479149); note: nearly all actives have a fitted effect of over 60% in size; note: potency is the fitted concentration of half-maximal effect
# Settings: MERS-S pseudotyped particle entry, luciferase; series mostly up to 57.1 µM
row,Structure (SMILES),Potency
1,CC(C)(C)c1cc(C(C)(C)C)c(NC(=O)c2c[nH]c3ccccc3c2=O)cc1O,inactive
2,C[C@@H]1CCN(C(=O)CC#N)C[C@@H]1N(C)c1ncnc2[nH]ccc12,inactive
3,C[C@@H](N)C(=O)O,inactive
4,Cc1cn(-c2cc(NC(=O)c3ccc(C)c(Nc4nccc(-c5cccnc5)n4)c3)cc(C(F)(F)F)c2)cn1,inactive
5,CC(=O)[O][Hg][c]1ccccc1,2.24 µM (active)

# Test: Primary qHTS for Vero E6 cytotoxicity: counterscreen for inhibitors of SARS-S pseudo-typed particle cell entry (AID 1479150); note: potency is the fitted concentration of half-maximal effect
# Settings: cell viability; series mostly up to 57.1 µM
row,Structure (SMILES),Potency
1,CC(C)(C)c1cc(C(C)(C)C)c(NC(=O)c2c[nH]c3ccccc3c2=O)cc1O,inactive
2,Cn1cncc1[C@@](N)(c1ccc(Cl)cc1)c1ccc2c(c1)c(-c1cccc(Cl)c1)cc(=O)n2C,inactive
3,CCCS(=O)(=O)Nc1ccc(F)c(C(=O)c2c[nH]c3ncc(-c4ccc(Cl)cc4)cc23)c1F,inactive
4,COc1cc2nccc(Oc3ccc(NC(=O)C4(C(=O)Nc5ccc(F)cc5)CC4)cc3)c2cc1OC,inactive
5,O=C(c1cc(Cc2n[nH]c(=O)c3ccccc23)ccc1F)N1CCN(C(=O)C2CC2)CC1,inactive
6,Oc1c(I)cc(I)c2cccnc12,inactive
7,C[C@@H]1CCN(C(=O)CC#N)C[C@@H]1N(C)c1ncnc2[nH]ccc12,inactive
8,C[C@@H](N)C(=O)O,inactive
9,Cc1cn(-c2cc(NC(=O)c3ccc(C)c(Nc4nccc(-c5cccnc5)n4)c3)cc(C(F)(F)F)c2)cn1,inactive
10,CC(=O)[O][Hg][c]1ccccc1,10 µM (active)

# Test: Confirmatory qHTS for VERO E6 Cytotoxicity Assay: Counterscreen for SARS-CoV-2 CPE Assay (AID 1508605); note: nearly all actives have a fitted effect of over 60% in size; note: potency is the fitted concentration of half-maximal effect
# Settings: cell viability luminescence; series mostly up to 20 µM
row,Structure (SMILES),Potency
1,CCCCCCCc1ccc(CCc2cccc(O)c2C(=O)O)cc1,inactive
2,COc1c(C)cnc(Cn2cnc3c(Cl)nc(N)nc32)c1C,inactive
3,CC(C)[C@H]1C(=O)N[C@H](CO)Cc2c[nH]c3cccc(c23)N1C,inactive
4,CCN(CC)CCCCNc1nc2cc(Cl)c(Cl)cc2nc1-c1ccc(-c2cccs2)s1,10 µM (active)
5,Nc1ccc(C(=O)c2cc3c(ccc4ccccc43)[nH]2)cc1,14.1 µM (active)
6,CC1(N2CCC(n3c([C@@H]4CCCNC4)nc4ccccc43)CC2)CCCCCCC1,inactive
7,O=C(c1ccc(Nc2nccc(-c3cc4ccccc4s3)n2)cc1)N1CCC(N2CCCC2)CC1,10 µM (active)
8,COc1cccc2c1CCCC2CCCN1CCN(C2CCCCC2)CC1 (centres undefined),inactive
9,CN(C)c1ccc(C2Nc3ccc4ccccc4c3C3=C2C(=O)CC(C)(C)C3)cc1Br (centres undefined),inactive

# Test: Confirmatory qHTS for activators (rescue) of SARS-CoV-2 Cytopathic Effect (CPE) (AID 1508606); note: nearly all actives have a fitted effect of over 70% in size; note: potency is the fitted concentration of half-maximal effect
# Settings: Vero E6 SARS-CoV-2 CPE rescue, viability luminescence; series mostly up to 20 µM
row,Structure (SMILES),Potency
1,CC(C)[C@H]1C(=O)N[C@H](CO)Cc2c[nH]c3cccc(c23)N1C,1.39 µM (active)
2,CC1(N2CCC(n3c([C@@H]4CCCNC4)nc4ccccc43)CC2)CCCCCCC1,2.82 µM (active)
3,O=C(c1ccc(Nc2nccc(-c3cc4ccccc4s3)n2)cc1)N1CCC(N2CCCC2)CC1,3.55 µM (active)
4,COc1cccc2c1CCCC2CCCN1CCN(C2CCCCC2)CC1 (centres undefined),11.2 µM (active)
5,CN(C)c1ccc(C2Nc3ccc4ccccc4c3C3=C2C(=O)CC(C)(C)C3)cc1Br (centres undefined),inactive
6,S=C(NCc1ccc2c(c1)OCO2)N1CCN(c2ncnc3c2oc2ccccc23)CC1,3.55 µM (active)

# Test: Primary qHTS for inhibitors of La Crosse Virus (LACV) - induced cell death in SH-SY5Y cells (AID 1508616; active = well fitted inhibition curve with a large enough effect;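 note: top concentration of the series differs between compounds; higher means more rescue of cells from virus-induced death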)
# Settings: SH-SY5Y LACV cytopathicity rescue, ATP luminescence, 6 d; series mostly up to 9.63 µM
# Method in brief: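 Screening measures cell viability in LACV-infected SH-SY5Y cultures. Compound was added before virus (0.01 MOI), and ATP was detected by luminescence 6 days later.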
row,Structure (SMILES),outcome
1,CCC1(CCC(C)C)C(=O)NC(=O)NC1=O,inactive
2,O=[N+]([O-])c1cc([N+](=O)[O-])c2ccccc2c1,inactive
3,O=[N+]([O-])c1c(Cl)c(Cl)cc(Cl)c1Cl,inactive
4,CC1(C)CC/C(=C/c2ccc(Cl)cc2)C1(O)Cn1cncn1 (centres undefined),inactive
5,Nc1ccc(Cl)cc1,inactive
6,CCO/N=C(\CC)C1=C(O)CC(c2c(C)cc(C)cc2C)CC1=O (centres undefined),inactive
7,CCOP(=O)(NC(C)C)Oc1ccc(SC)c(C)c1 (centres undefined),inactive
8,ClC1=C(Cl)[C@]2(Cl)[C@@H]3[C@@H]4C[C@@H]([C@H]5O[C@@H]45)[C@@H]3[C@@]1(Cl)C2(Cl)Cl,inactive
9,CCCCCCCCCC(CC)c1ccc(S(=O)(=O)O)cc1 (centres undefined),inactive
10,O=C(O)C(Cl)Cl,inactive
11,CC(C)NCC(O)c1ccc([N+](=O)[O-])cc1 (centres undefined),inactive
12,CCCCCCCCCCCCCCCC[N+](C)(C)C,inactive
13,CCCCOC(=O)c1ccccc1C(=O)OCc1ccccc1,inactive
14,CCOCCOC(C)=O,inactive
